Bioassay records: PubChem BioAssay, National Center for Advancing Translational Sciences (NCATS)
GLS inhibitor: inhibitors of human glutaminase (GLS); Potency, µM (series often up to 45.5 µM), without a hit: at the top dose activity change, negative = inhibition, most hits filed as inhibitors; AID 624170; O94925; actives 0.21% (n = 410,000); GLS enzymatic activity, qHTS titration; further: potency means the concentration at half of the fitted maximal effect; on the % scale 0 is the no-effect control and ±100 the full control effect
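hKGA in 45 mM KH2PO4 (pH 8.2), 0.02% Tween-20 with compound, then 1mM L-Glutamine (stock as added) plus glutamate oxidase/HRP/Amplex red coupling mix. Fluorescence read initially and after 30 min at RT; signal change reflects glutamate formation.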
HP1b binding inh: inhibitors of HP1-beta chromodomain binding to methylated histone tails; P83916; AlphaScreen HP1-beta / biotin-H3K9me3 peptide binding; Potency, µM (top dose mostly 114 µM), for inactives: at the highest dose activity change, negative = inhibition, usual class: inhibitors; actives 0.56% (n = 390,000); AID 540317; further: potency means the concentration at half of the fitted maximal effect; nearly all actives have a fitted effect of over 70% in size
Target sequence (P83916 whole entry, looked up): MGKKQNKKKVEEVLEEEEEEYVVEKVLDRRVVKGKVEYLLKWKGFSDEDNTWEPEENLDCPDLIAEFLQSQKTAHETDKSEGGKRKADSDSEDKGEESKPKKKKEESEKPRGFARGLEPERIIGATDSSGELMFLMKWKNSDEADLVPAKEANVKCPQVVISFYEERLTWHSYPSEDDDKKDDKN
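Compound inhibition of the preformed complex between 50 nM HP1-beta and 50 nM biotinylated H3K9me3 peptide was read by AlphaScreen. Buffer was PBS pH 7.4 with 0.01% Tween-20. Incubations ran 30 min at room temperature, with 10 ug/mL donor/acceptor beads.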
G9a block: G9a (human) methyltransferase inhibition. G9a H3K9 monomethylation, AlphaScreen, 2 h. Potency, µM (doses to about 102 µM), for the others: at the top dose activity, negative = inhibition, actives largely listed as inhibitors. AID 504332. actives 8.8% (n = 350,000). Q96KQ7; further: potency means the concentration at half of the fitted maximal effect; on the % scale 0 is the no-effect control and ±100 the full control effect; nearly all actives have a fitted effect of over 75% in size
Target sequence (Q96KQ7 913-1193 limits assumed): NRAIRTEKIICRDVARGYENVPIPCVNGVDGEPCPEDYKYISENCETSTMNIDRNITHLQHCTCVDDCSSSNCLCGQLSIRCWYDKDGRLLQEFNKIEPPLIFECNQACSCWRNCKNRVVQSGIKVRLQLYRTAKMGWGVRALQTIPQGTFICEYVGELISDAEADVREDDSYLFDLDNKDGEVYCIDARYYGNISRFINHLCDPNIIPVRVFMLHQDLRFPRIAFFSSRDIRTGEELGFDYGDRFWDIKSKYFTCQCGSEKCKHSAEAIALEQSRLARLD
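Using a bead-based AlphaScreen, monomethylated H3K9 product from 2 h room-temperature reactions (G9a 20 nM, peptide 500 nM, SAM 20 uM) was detected with 0.5 ug/mL rabbit anti-H3K9me1 antibody.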
BAZ2B inh: blocks human BAZ2B | Q9UIF8 | AlphaScreen BAZ2B-H3K14Ac peptide displacement | Potency, µM (highest dose often 114 µM), inactives show top-dose activity change, negative = inhibition, actives largely listed as inhibitors | actives 4.4% (n = 360,000); further: potency means the concentration at half of the fitted maximal effect; on the % scale 0 is the no-effect control and ±100 the full control effect; nearly all actives have a fitted effect of over 60% in size
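Inhibition is scored as reduced AlphaScreen emission. The BAZ2B/b-H3(5-23)K14Ac complex (50 nM each) in PBS pH 7.4, 0.01% Tween-20 meets compound (up to 110 uM) for 30 min at RT before bead addition.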
JMJD2A Tudor inh: inhibitors of human JMJD2A Tudor domain. O75164. AlphaScreen JMJD2A-Tudor / H3K4me3 peptide binding. Potency, µM (highest dose often 114 µM), without a hit: at the top dose activity change, negative = inhibition, most hits filed as inhibitors. actives 4.4% (n = 390,000). AID 504339; further: potency means the concentration at half of the fitted maximal effect; on the % scale 0 is the no-effect control and ±100 the full control effect; nearly all actives have a fitted effect of over 50% in size
GLS confirm: confirmation of human glutaminase inhibitors; AID 624261; shares compounds with GLS inhibitor; 35 tested, under 10 active; biochemical glutaminase enzyme inhibition assay; Potency, µM (doses to about 46.1 µM), for the others: top-dose activity change, negative = inhibition, most hits filed as inhibitors; calls by dose curve
HRP GOx counter: inhibits HRP glutamate oxidase coupled readout, glutaminase counter-screen; shares compounds with GLS inhibitor; HRP/glutamate oxidase coupled Amplex Red fluorescence counterscreen; activity change, negative = inhibition, % at 46.1 µM; 35 tested, under 10 active
GLS HEK tox: counter-screen for glutaminase inhibitors: HEK-293 cytotoxicity. shares compounds with GLS inhibitor. HEK-293 viability, CellTiter-Glo luminescence, 24 h. activity change, negative = cytotoxicity, % at 46.1 µM. 35 tested, under 10 active. AID 624264
An asterisk follows results filed as active; u = inconclusive; x = no result given; [ ] = remark or other dose. An excerpt weighted towards active compounds, which were near 10% of everything screened. Unless noted, the call rests on the fitted dose curve; in most records, active means well fitted curve in the direction sought with a large enough effect; inconclusive means small, poorly fitted or top-dose-only effect, or another doubt; inactive means no such curve, though single readings can be large; an effect the other way counts as inactive or inconclusive.

SMILES	GLS inhibitor	HP1b binding inh	G9a block	BAZ2B inh	JMJD2A Tudor inh	GLS confirm	HRP GOx counter	GLS HEK tox
Cc1c(C(=O)NCCNc2ncc(C(F)(F)F)cc2Cl)cccc1[N+](=O)[O-]	0%	8%	0%	-1%	0%	x	x	x
Cc1ccc(S(=O)(=O)Nc2ccc(O)c3ccccc23)c(C)c1	7.9µM*	50µM*	22µM*	45µM*	45µM*	u	-9	-21
O=C(NCc1ccc(Cl)cc1)c1cc2ccccc2oc1=O	9%	3%	x	24%	-28%	x	x	x
CCOC(=O)NC(NC(=S)Nc1ccc(OCC)cc1)C(Cl)(Cl)Cl (centres undefined)	4%	-8%	25%[59 µM]	1%	-6%	x	x	x
COc1ccc(OC)c(S(=O)(=O)Nc2cccc3ccc(O)cc23)c1	6.3µM*	3%	x	x	-28%	1%	u	6
Cc1ccc(S(=O)(=O)Nc2cc(C)c(O)c(Sc3n[nH]c(C)n3)c2)cc1	10µM*	u	7.1µM*	-28%	11µM*	u	u	-5
NC(=O)N/N=C/c1coc2ccc3ccccc3c2c1=O	6%	6%	-26%	-4%	1%	x	x	x
Cc1oc2c(cc(NS(=O)(=O)c3ccc(Cl)cc3)c3ccccc32)c1C(=O)O	16µM*	-11%	-9%[0.501 µM]	-36%	u	u	6	8
O=C(O)c1ccccc1NS(=O)(=O)c1cccc(NS(=O)(=O)c2cc(Br)ccc2Br)c1	u	27%	x	x	-17%	u	-4	-6
COc1ccccc1N(C)S(=O)(=O)c1ccc(C(=O)OCC(=O)N(C)c2ccccc2)cc1	7.1µM*	17%	17%	x	-15%	4%	5	2
CN1C(=O)c2cccc3c(S(=O)(=O)Nc4ccc(O)c(C(=O)O)c4)ccc1c23	u	-10%	u	-10%	-19%	u	u	9
Cc1cccc(CN2CCCC(C(=O)c3ccc4c5c(cccc35)CC4)C2)n1 (centres undefined)	5%	10%	u	u	u	x	x	x
CC(=O)NC(Cc1ccccc1)C(=O)NC(Cc1ccccc1)C(=O)O (centres undefined)	-6%	41%	u	-14%	0%	x	x	x
Cc1ccc(CN(Cc2ccco2)C(=O)c2ccc(OCC(C)C)cc2)cc1	-15%	59%	17%[59 µM]	2%	28%	x	x	x
CCN(CC)S(=O)(=O)c1ccc(NS(=O)(=O)c2cccc(C)c2)cc1	u	8%	9%[59 µM]	8%	-13%	11%	2	-9
Cc1cccc(Oc2ccc(NC(=O)C3=CC=CN4CCS(=O)(=O)N=C34)cc2)c1	0%	12%	-7%[12.7 µM]	-11%	-30%	x	x	x
COc1ccc(OC)c(NC(=S)N2CCN(C/C=C/c3ccccc3)CC2)c1	3%	u	10%[12.7 µM]	u	-21%[57.1 µM]	x	x	x
COc1cc(O)sc1C=Nc1ccc(Cl)cc1	1%	11%	u	-34%	u	x	x	x
COCc1cc(=O)[nH]c(N2CCN(C(=O)c3ccco3)CC2)n1	3%	25%	9%	-1%	-3%	x	x	x
Cc1ccc(S(=O)(=O)Nc2cc(Cl)c(O)c3ncccc23)cc1	7.1µM*	79µM*	7.9µM*	8.9µM*	22µM*	u	-6	u
COc1ccccc1NS(=O)(=O)c1cc(N)ccc1N1CCCC1	u	14µM*	x	x	u	1%	u	-3
